Screening data deposited in PubChem by National Center for Advancing Translational Sciences (NCATS).
LmPK inhibitor = inhibitors of Leishmania mexicana pyruvate kinase; Q27686; purified LmPK, Kinase-Glo ATP luminescence, 1 h; Potency, µM (doses to about 57.5 µM), for inactives: at the top dose activity change, negative = inhibition, actives largely listed as inhibitors; 290,000 tested, 0.37% active; AID 1721; further: potency means the concentration at half of the fitted maximal effect; on the % scale 0 is the no-effect control and ±100 the full control effect
Target sequence (Q27686 whole entry, looked up): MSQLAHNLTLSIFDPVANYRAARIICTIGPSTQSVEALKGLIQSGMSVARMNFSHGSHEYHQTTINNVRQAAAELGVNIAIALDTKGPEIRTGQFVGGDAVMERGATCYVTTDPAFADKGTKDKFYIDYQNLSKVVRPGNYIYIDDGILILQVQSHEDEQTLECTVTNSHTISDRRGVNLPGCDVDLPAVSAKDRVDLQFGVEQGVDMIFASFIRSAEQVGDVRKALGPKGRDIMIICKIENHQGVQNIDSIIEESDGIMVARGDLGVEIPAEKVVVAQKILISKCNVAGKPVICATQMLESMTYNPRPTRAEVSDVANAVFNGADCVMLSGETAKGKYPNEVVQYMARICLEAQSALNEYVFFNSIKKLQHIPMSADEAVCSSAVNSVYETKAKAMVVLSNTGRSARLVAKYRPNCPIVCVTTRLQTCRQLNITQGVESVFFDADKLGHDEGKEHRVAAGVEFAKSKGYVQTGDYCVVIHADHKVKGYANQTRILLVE
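In 50 mM imidazole pH 7.2 with 7 mM MgCl2, LmPK (0.1 nM) turned over PEP (0.5 mM) and ADP (0.1 mM) for 1 h at room temperature. Luciferase read-out of ATP.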
Pf growth 96h = P. falciparum growth inhibition at 96 hour, primary screen for plastid delayed-death inhibitors; AID 504834; 320,000 tested, 6.9% active; Potency, µM (highest dose often 28.7 µM), without a hit: at the top dose activity change, negative = inhibition, usual class: inhibitors; P. falciparum luciferase reporter growth, 96 h; further: potency means the concentration at half of the fitted maximal effect; on the % scale 0 is the no-effect control and ±100 the full control effect
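P. falciparum expressing integrated firefly luciferase, in erythrocytes at 2% hematocrit, 0.05% parasitemia, incubated with compounds 96 h at 37 C, 5% CO2. Growth inhibition read as loss of luminescence; two-generation exposure targets delayed-death apicoplast inhibitors.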
Pf growth 48h = inhibits P. falciparum growth in the first generation, 48 h. P. falciparum luciferase growth in erythrocytes, 48 h. Potency, µM (highest dose often 28.7 µM), for the others: top-dose activity change, negative = inhibition, usual class: inhibitors. AID 504832. 310,000 tested, 5.9% active; further: potency means the concentration at half of the fitted maximal effect; on the % scale 0 is the no-effect control and ±100 the full control effect
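Erythrocytes infected with P. falciparum carrying an integrated firefly luciferase reporter (2% hematocrit, 0.1% parasitemia final) were exposed to compounds in RPMI 1640 with 0.5% Albumax at 37 C, 5% CO2. Growth inhibition was scored as reduced luminescence.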
Shiga inhibitor = Shiga toxin inhibition. 290,000 tested, 9.2% active. inhibition, % at 38.7 µM. Vero cells, Shiga toxin protein synthesis inhibition reporter; in the data active means inhibition mostly above about 28%, no sharp cut-off; inactive means mostly below about 43%; further: 0% is about no effect
Cycloheximide cs = counter-screen for Shiga toxin inhibitors: cycloheximide protein synthesis inhibition | cell reporter, cycloheximide protein synthesis inhibition counterscreen | max response, % | 300,000 tested, 12% active; in the data active means max response mostly above about 13%, no sharp cut-off; inactive means mostly below about 14%; further: read at 38.3 µM for the half of the compounds with a filed dose; 0% is about no effect
Numbers without * were called inactive; [ ] = dose if it differs, or a comment. Only some compounds are listed: those with a hit (about 22% of all), similar ones and a draw of the others. Unless noted, the call rests on the fitted dose curve; in most records, active means well fitted inhibition curve with a large enough effect; inconclusive means small, poorly fitted or top-dose-only effect, or another doubt; inactive means no such curve, though single readings can be large or run the other way.

How did CN(C)c1ccc(NC(=O)c2ccc(COc3cccc(Cl)c3)o2)cc1 do in these assays?
LmPK inhibitor: 0%; Shiga inhibitor: 77*; Cycloheximide cs: 55*

How did CC(=O)NC(CC(C)C)C(=O)NC(Cc1ccccc1)C(N)=O (configuration not stated) do in these assays?
LmPK inhibitor: 3%; Pf growth 96h: inconclusive; Pf growth 48h: 0%; Shiga inhibitor: 9; Cycloheximide cs: 8.8*

How did CC(C)[C@H](NC(=O)N1CC(=O)Nc2ccccc21)C(=O)N1CCC[C@H]1C(=O)O do in these assays?
LmPK inhibitor: 8%; Pf growth 96h: -27%; Pf growth 48h: 55%; Shiga inhibitor: -12; Cycloheximide cs: -2

Results for O=c1[nH]ncc2c3ccccc3n(Cc3ccc(F)cc3)c12 ?
LmPK inhibitor: 4%; Pf growth 96h: -1%; Pf growth 48h: 3.3µM*; Shiga inhibitor: -9; Cycloheximide cs: 16

Results for O=C(Nc1ccccn1)c1cc(-c2cccnc2)nc2ccc(Br)cc12 ?
LmPK inhibitor: -2%; Pf growth 96h: 3%; Pf growth 48h: 3.7µM*; Shiga inhibitor: -11; Cycloheximide cs: -5

What do the screens show for `O=c1oc(Nc2ccc(F)cc2)nc2ccccc12`?
LmPK inhibitor: -1%; Pf growth 96h: inconclusive; Pf growth 48h: 15%; Shiga inhibitor: 81*; Cycloheximide cs: 17*

What do the screens show for `C/C(=C\c1ccc(F)cc1)C(=O)c1c(C)cc(C)[nH]c1=O`?
LmPK inhibitor: -6%; Pf growth 96h: 20%; Pf growth 48h: -7%; Shiga inhibitor: -10; Cycloheximide cs: -2

How did O=C(/C=C/c1ccco1)Nc1nc(-c2ccc(F)c(F)c2)cs1 do in these assays?
LmPK inhibitor: 1%; Pf growth 96h: 1%; Pf growth 48h: inconclusive; Shiga inhibitor: 43; Cycloheximide cs: 18*

Results for O=C(Nc1cc(Cl)ccc1Cl)Nn1cnnc1 ?
LmPK inhibitor: -2%; Pf growth 96h: inconclusive; Pf growth 48h: 26%; Shiga inhibitor: -11; Cycloheximide cs: -3

What do the screens show for `Cc1cc(OCCN2CCC(Cc3ccccc3)CC2)ccc1[N+](=O)[O-]`?
LmPK inhibitor: 0%; Pf growth 96h: -2%; Pf growth 48h: 2%; Shiga inhibitor: 1; Cycloheximide cs: -2

Results for NC(=O)C1CCN(C(=O)C2CCC(=O)N(C3CCCCCC3)C2)CC1 (configuration not stated) ?
LmPK inhibitor: -3%; Pf growth 96h: inconclusive; Pf growth 48h: -1%; Shiga inhibitor: 16; Cycloheximide cs: -2

What do the screens show for `COc1ccccc1N/C(N)=N/c1nc(CSc2ccc(C)cc2)cc(=O)[nH]1`?
LmPK inhibitor: 7%; Pf growth 96h: inconclusive; Pf growth 48h: 0%; Shiga inhibitor: -6; Cycloheximide cs: -4

How did O=C(NCC1CCCO1)C1C2C=CC3(CN(Cc4cccs4)C(=O)C13)O2 (configuration not stated) do in these assays?
LmPK inhibitor: 1%; Pf growth 96h: 4.7µM*; Pf growth 48h: 7%; Shiga inhibitor: 11; Cycloheximide cs: -1

What do the screens show for `COc1ccc([C@H]2CC(=O)C=C(c3cccc(C(F)(F)F)c3)C2)cc1`?
Pf growth 96h: inconclusive; Pf growth 48h: 25%

Results for CSc1cccc(NC(C)=O)c1 ?
LmPK inhibitor: -2%; Pf growth 96h: 13%; Pf growth 48h: 2%; Shiga inhibitor: 6; Cycloheximide cs: -1

What do the screens show for `CCN(CC)CC(C)CNC(=O)C1(O)c2ccccc2NC(=O)N1c1ccc(Cl)c(Cl)c1` (configuration not stated)?
LmPK inhibitor: 1%; Pf growth 96h: 0%; Pf growth 48h: -16%[0.00184 µM]; Shiga inhibitor: -10; Cycloheximide cs: -3

Results for Cc1ccc(C(=O)Nc2ncc(C)s2)s1 ?
LmPK inhibitor: -6%; Pf growth 96h: 297%; Pf growth 48h: 90%; Shiga inhibitor: 42; Cycloheximide cs: 17*

Results for O=C(CSc1nnc(COc2ccc(Cl)cc2)o1)NC1CCCCC1 ?
Pf growth 96h: 16%; Pf growth 48h: 6%

How did CN(CCOc1ccccc1)S(=O)(=O)c1ccc2oc3ccccc3c2c1 do in these assays?
LmPK inhibitor: -6%; Pf growth 96h: 34%; Pf growth 48h: 0%; Shiga inhibitor: -26; Cycloheximide cs: -5

How did COc1ccc2nc(NC(=O)Cc3cccs3)sc2c1 do in these assays?
LmPK inhibitor: 0%; Pf growth 48h: 151%; Shiga inhibitor: 152*; Cycloheximide cs: 51*
